# Screening data (PubChem)
# DRD3 agonist – D3 dopamine receptor (human) agonism. P35462. D3R DiscoveRx beta-arrestin cells, luminescence, 90 min. max activation, %. actives 0.58% (n = 410,000); in the data active means max activation above about 30%; further: 0% is about no effect
# Target sequence (P35462 whole entry, looked up): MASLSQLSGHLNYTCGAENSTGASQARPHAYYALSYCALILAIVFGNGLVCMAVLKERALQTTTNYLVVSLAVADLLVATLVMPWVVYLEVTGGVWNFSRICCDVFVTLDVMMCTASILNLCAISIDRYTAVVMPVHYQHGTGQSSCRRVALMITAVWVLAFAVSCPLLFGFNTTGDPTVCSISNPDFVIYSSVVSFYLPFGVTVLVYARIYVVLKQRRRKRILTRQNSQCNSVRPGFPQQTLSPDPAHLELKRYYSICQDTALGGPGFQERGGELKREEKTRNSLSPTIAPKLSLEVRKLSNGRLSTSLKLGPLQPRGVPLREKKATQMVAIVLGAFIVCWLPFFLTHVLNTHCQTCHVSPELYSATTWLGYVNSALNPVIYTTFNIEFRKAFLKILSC
#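 Cells at 1500/well, incubated overnight, then treated with pinned compounds (dopamine as control) for 90 min at 37 degrees C. DiscoveRx reagent added for 30 - 60 minutes at room temperature; luminescence read.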
# D3 antag – antagonists of human D3 dopamine receptor; max response, negative = inhibition, %; D3R cells, DiscoveRx beta-arrestin luminescence, antagonist mode; hits give low values; actives 2.5% (n = 360,000); AID 652054; in the data active means max response below about -50%; inconclusive means no clear call, values can overlap the other calls; further: on the % scale 0 is the no-effect control and ±100 the full control effect
#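 Cells expressing the human receptor were seeded at 1500 cells/well, incubated overnight at 37 degrees C in 5% CO2, then exposed to library compounds with dopamine controls for 90 minutes at 37 degrees C before luminescent detection.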
# SW480 rerep – inducers of DNA re-replication in SW480 colon cancer cells; actives 1.8% (n = 340,000); Potency, µM (series often up to 46.1 µM), for inactives: at the top dose re-replication activation, most hits filed as activators; SW480 DNA re-replication, Hoechst DNA content imaging, 48 h; further: potency means the concentration at half of the fitted maximal effect; % of control where 0% means no effect; nearly all actives have a fitted effect of over 55% in size
#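 250 cells/well; 23 nL cpd via pin tool; 48 hr, 37 C, 5% CO2; Hoechst 40 min; imager read of total nuclear intensity, ex 405/em 500-530 nm.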
# KB-3-1 tox – kills parental KB-3-1 adenocarcinoma cells. KB-3-1 viability, CellTiter-Glo ATP luminescence, 72 h. Potency, µM (titrated, usually from 46.1 µM), most hits filed as cytotoxic. actives 1.4% (n = 400,000). AID 1347075; further: potency means the concentration at half of the fitted maximal effect; on the % scale 0 is the no-effect control and ±100 the full control effect; nearly all actives have a fitted effect of over 60% in size
#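 Cytotoxicity in the drug-sensitive parental line KB-3-1 was scored as loss of CellTiter-Glo luminescence following 72 h incubation with compound. Values come from curve fitting of normalized concentration-response data.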
# KB-V1 MDR tox – kills drug-selected multidrug resistant KB-V1 cells; Potency, µM (doses to about 46.1 µM), actives largely listed as cytotoxic; KB-V1 MDR cells viability, CellTiter-Glo, 72 h; actives 3.4% (n = 400,000); further: potency means the concentration at half of the fitted maximal effect; on the % scale 0 is the no-effect control and ±100 the full control effect; nearly all actives have a fitted effect of over 60% in size
#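 In this primary screen, KB-V1 cells overexpressing P-gp are incubated with library compounds (lowest to highest concentration) for 72 h at 37 degrees C before a luminescent ATP viability read.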
# MCF10A rerep – DNA re-replication induction in MCF 10a cells; actives 2.9% (n = 350,000); MCF 10A DNA re-replication, Hoechst nuclear intensity, 48 h; Potency, µM (series often up to 46.1 µM), inactives show at the top dose activity, positive = re-replication, hits mostly activators; further: potency means the concentration at half of the fitted maximal effect; % of control where 0% means no effect; nearly all actives have a fitted effect of over 50% in size
# * hit, by the source's call; i = inactive; ? = inconclusive; . = not tested or not shown; [ ] = remark or other dose. A selection: hits, their analogues and other compounds. The true share with any hit is near 8.9%. Unless noted, the call rests on the fitted dose curve; in most records, active means well fitted curve in the direction sought with a large enough effect; inconclusive means small, poorly fitted or top-dose-only effect, or another doubt; inactive means no such curve, though single readings can be large; an effect the other way counts as inactive or inconclusive.
SMILES,DRD3 agonist,D3 antag,SW480 rerep,KB-3-1 tox,KB-V1 MDR tox,MCF10A rerep
Cc1ccc(-c2csc(NC(=O)c3c(C)noc3C)n2)cc1,3,-6,1.6µM*,i,?,?
CC1CCCC(NC(=O)CN(C)CC(=O)Nc2cccc(F)c2)C1C (configuration not stated),-10,-15,1%,i,i,-3%
CCCN(CCC)S(=O)(=O)c1ccc(Cl)c([N+](=O)[O-])c1,-15,?,6%,i,i,?
O=c1[nH]c(Cc2ccccc2)nc2scc(-c3ccccc3)c12,2,0,-2%,i,i,?
CC1(Oc2ccccc2-c2ccno2)CCN(Cc2csc3ccccc23)C1 (configuration not stated),-21,-78*,.,?,?,.
COc1ccc(CCNC(=O)c2ccc(Cn3c(=O)c4ccccc4n(Cc4cccc(Cl)c4)c3=O)cc2)cc1OC,4,.,.,i,i,.
CCOc1ccccc1-c1nc(CN2CCN(C(=O)c3ccco3)CC2)c(C)o1,-20,?,-6%,i,i,1%
O=C(Nc1cccc(F)c1)c1ccc2snnc2c1,2,.,.,i,?,.
O=C(O)CC1S/C(=N/N=C/c2ccc(-c3ccc(Cl)cc3[N+](=O)[O-])o2)NC1=O (configuration not stated),-7,-77*,-12%,i,i,-3%
CC1(C)CC(=O)C(C(C2=C(O)CC(C)(C)CC2=O)c2ccc(Br)s2)C(=O)C1 (configuration not stated),-1,1,?,?,21µM*,13µM*
CCc1ccc(NC(=O)C(=O)NCC(c2cccnc2)N2CCN(c3ccc(F)cc3)CC2)cc1 (configuration not stated),5,.,.,i,i,.
Cc1ccc(C(=O)NNC(=S)Nc2cccc3ccccc23)s1,-3,-95*,1%[9.22 µM],i,i,9%
Cc1oc(-c2ccccc2F)nc1CN1CCC(C(=O)NC2CC2)CC1,1,-25,-15%,i,i,0%
COc1ccc(Cl)cc1N(C)C(=O)Cn1cnc2sc(C)c(S(=O)(=O)N3CCN(c4ncccn4)CC3)c2c1=O,8,.,.,i,i,.
O=C1/C(=C/c2ccccc2F)SC(=S)N1CCC(=O)N1CCCCC1CCO (configuration not stated),3,18,?,?,i,23µM*
COc1ccc(/C=C/c2nc3cc(-c4ccccc4)ccc3o2)cc1O,-9,2,18µM*,?,?,5.8µM*
O=C(Nc1ccc2c(c1)C(=O)N(c1ccccc1)C2=O)c1cccs1,-4,-13,14%,i,i,?
CCN(CC)C(=O)Cn1c(=O)n(CC2CCC(C(=O)NC)CC2)c(=O)c2sccc21 (configuration not stated),-23,.,.,i,i,.
CCN(CC)c1ccc(-c2nnc(SCC(=O)NCc3ccco3)n2C)cc1,.,.,.,i,i,.
CCOc1ccc(C2CC(=O)N(c3cccc(F)c3)C3=C2C(=O)OC3)cc1 (configuration not stated),6,.,.,i,i,.
COCCCN1C(=O)C(CC(=O)NC(c2ccccc2)c2ccccc2)CC(C(=O)N(C(C)C)C(C)C)=C1C (configuration not stated),-2,0,.,i,i,.
O=C(Nc1ccccc1)c1nc[nH]c1C(=O)O,1,.,.,.,.,.
NS(=O)(=O)c1ccc(NC(=S)NC(=O)c2ccc(-c3ccccc3)cc2)cc1,38*,-14,9%,i,i,?
Cc1c(C(=O)Nc2cccc(Oc3ccccc3)c2)sc(=O)n1Cc1ccc(F)cc1,2,13,.,?,?,.
COc1cccc(CN2CCN(C3CCN(c4ccccc4F)CC3)CC2CCO)c1 (configuration not stated),-33,-110*,5%,i,i,7%
SMILES,DRD3 agonist,D3 antag,SW480 rerep,KB-3-1 tox,KB-V1 MDR tox,MCF10A rerep
CCC(=O)C1=C(c2cccc([N+](=O)[O-])c2)N(C(=O)CC)n2c(nnc2C2CCCCC2)S1,-8,.,.,.,.,.
CCCn1cc(S(=O)(=O)c2ccc(C)cc2)c(=O)c2cc(OC)ccc21,3,2,-11%,i,i,6%
CCCCCCCC/C=C\CCCCCCCC(=O)NCCO,-9,12,-46%,i,i,5%
CCC(Sc1nc2cc(OC)c(OC)cc2c(=O)n1Cc1ccc(Cl)cc1)C(=O)NCCOC (configuration not stated),-9,.,.,.,.,.
CCOc1cc(CNCc2ccccn2)ccc1OCC(=O)NC1CCCCC1,-23,-89*,-1%,i,i,-3%
O=C1Nc2ccccc2Oc2cc(Oc3ccc(Cl)cc3)ccc21,17,.,.,i,i,.
COc1ccccc1N1CCN(CC(O)c2ccccc2)CC1 (configuration not stated),-21,-55*,-9%,i,i,-1%
COc1ccc2c(c1)C(=O)[C@@H](O)[C@H](c1ccc(OC)c(Br)c1)O2,-14,-10,12µM*,?,i,?
Cc1cc(=O)[nH]c2c1c(C)nn2C1CCCCC1,0,12,8.2µM*,i,i,6.5µM*
CN(c1ccccc1)S(=O)(=O)c1ccc(C(=O)Nc2nnc(-c3ccc(F)cc3)o2)cc1,-4,-88*,-6%,?,?,?
CCN(CC)CCn1c(=N)n(CCOc2ccccc2Cl)c2ccccc21,-6,.,.,.,.,.
COc1ccc(-c2noc(N3CCC(C(=O)N4CCN(c5cccc(OC)c5)CC4)CC3)n2)cc1,12,.,.,.,.,.
Clc1ccc2nc(-c3ccc(Cl)nc3)[nH]c2c1,-1,7,13µM*,i,?,?
COc1ccc(C(=O)c2cn(Cc3ccc(F)cc3)c3c(F)cc(F)cc3c2=O)cc1,5,.,.,i,i,.
COc1cc(Br)cc(CN2CCN(C/C=C/c3ccccc3)CC2)c1O,-28,?,2%,i,i,21%
CC(C)c1nnc(NC(=O)Cc2ccccc2[N+](=O)[O-])s1,-7,10,-135%,i,23µM*,?
OCCNCc1ccc(-c2ccccc2)cc1,-4,-22,10%,i,i,14%
COc1ccc(N=CC=C2OC(C)(C)C(C)(C)O2)cc1OC,4,9,-25%,i,i,9%
COc1ccc(F)cc1-c1cc(NC=O)c2ncc(-c3cccc(C(F)(F)F)c3)n2c1,-10,0,.,23µM*,?,.
CC1CCN(S(=O)(=O)c2ccc3c(c2)N(CC(=O)NCc2ccccc2Cl)C(=O)CS3)CC1,-20,.,.,.,.,.
Cc1cccc(C(=O)CC(=O)c2cc(Cl)ccc2O)c1,0,-79*,17%,?,9.2µM*,?
COc1cccc(N/C(SCc2ccccc2F)=C(/C#N)C(=O)NCc2cccs2)c1,-5,-22,?,i,16µM*,?
